Data: ChEMBL document CHEMBL4513216, “Probing the Open Global Health Chemical Diversity Library for Multistage-Active Starting Points for Next-Generation Antimalarials” (ACS Infect Dis, 2020)
About 8,600 (12%) of roughly 69,000 compounds showed an effect of 50% or more. The entries come from a sample that favours strong results as a whole.

Tested on: Plasmodium berghei
Assay: Screen against P. berghei liver stage (PbLuc), transformed with Luciferase, at 10uM
Type: functional, HepG2
Conditions: tested at 10 uM

SMILES | INHIBITION [%]
CCC(CO)N(Cc1ccsc1)Cc1c(C)nn(C)c1Cl (stereo unspecified) | 27.7
CNc1snc(C)c1C(=O)N1CCCC(n2ccnc2)C1 (stereo unspecified) | 33.8
CN(Cc1cnn(C)c1)CC(O)c1ccc2c(c1)OCCCO2 (stereo unspecified) | 18.8
Cc1cccc(NC(=O)C2CCCN2C(=O)c2ccco2)c1C (stereo unspecified) | 72.5
Cc1cc2ccncc2n1CC1(O)CCN(C(=O)c2ccccn2)CC1 | 18.3
N#Cc1ccc(NCc2cccc(OCC3CCCO3)c2)nc1 (stereo unspecified) | 53.8
CCCc1cc(C(=O)N(Cc2cccnc2)Cc2cccnc2)[nH]n1 | 6.28
CCc1nnc(CN(C)C(=O)C(CC)n2c(CC)nc3ccccc32)o1 (stereo unspecified) | 52.7
CCc1nnc2n1CCN(C(=O)c1cc3c(F)cccc3[nH]1)C2 | 21
COCCNC(=O)c1ccccc1-n1cc(CN)cn1 | 17.1
CC(C)c1ncncc1C(=O)NCCN1CCCC1 | 29
O=C([C@@H]1CCCO1)N1CCn2c(Cn3cccn3)cnc2C1 | 28.7
COc1ccc(-c2nccnc2C2CCN(C(C)=O)CC2)cc1 | 40.9
COc1ccc(CN2C[C@@H]3C[C@H](C(=O)Nc4cccnc4)[C@H](C2)O3)cc1 | 28.7
COc1ccc2[nH]c(=O)c(CN(C)C(C)c3ccccn3)cc2c1 (stereo unspecified) | -3.55
CCN1CCCC1CN(Cc1cc[nH]n1)CC1CCN(CCOC)CC1 (stereo unspecified) | 45
NC(=O)C1CCCN1C1CCN(C(=O)c2ccc3c(c2)OCO3)CC1 (stereo unspecified) | 19.9
CN(C)C(=O)CCS(=O)(=O)Cc1cc(Cl)c2c(c1)OCO2 | 44.3
CCN(Cc1cccc2c1OCO2)C(=O)Nc1ccncc1 | 46.5
CCOc1ccc(Br)cc1-c1cc(N)[nH]n1 | -21.3
NC(=O)CSCC(=O)NCC1CCCC1 | 50.4
CN(C)c1cncc(C2CCCN2S(=O)(=O)c2cn(C)cn2)n1 (stereo unspecified) | 32.8

SMILES | INHIBITION [%]
Cc1nccn1Cc1nnc(C2CCN(c3ccncc3F)CC2)n1C | -21.9
CC(=O)Nc1ccc(CN2CCCC(c3cc4ncccc4[nH]3)C2)cc1 (stereo unspecified) | 50.95
COCCN1C[C@@H]2CN(c3cc(OC)ncn3)CCC[C@]2(C(=O)O)C1 | 57.1
CN1CCc2c(C#N)c(NCc3ccco3)n3cnnc3c2C1 | 19.7
Cc1cc(C)n(CC(C)NCc2nncn2C2CCCCC2)n1 (stereo unspecified) | -47.9
O=C(N[C@@H]1CN(Cc2cccc(F)c2)C[C@H]1O)c1cscn1 | 47.1
Cc1nc(C(C)C)sc1C(C)N(C)C(=O)c1ccc(=O)n(C)c1 (stereo unspecified) | 16.1
Cc1ccoc1C(=O)N1CC[C@@]2(C[C@H](NS(C)(=O)=O)CCO2)C1 | 18.5
N#Cc1c(N)nc2c(c1-c1c[nH]nc1C1CCCCC1)COCC2 | 11.5
Cc1ncsc1C(=O)NC1CCN(CCC(=O)Nc2ccccc2)CC1 | -5.07
CC(C)c1noc(C(C)N2CCC(c3nc4ccccc4[nH]3)CC2)n1 (stereo unspecified) | 36.5
COc1ccccc1CN1CC[C@H]2[C@@H](C1)[C@H](c1ccsc1)CN2C(C)=O | 24.8
O=C(CCOc1ccccc1)N1CCCC(n2cncn2)C1 (stereo unspecified) | -13.255
O=C(CC1CCCC1)N1CCC2(CC1)[C@H](O)C[C@@H]2O | 33.4
CCN1CCCCC1C(=O)N1CCc2onc(-c3ccc(Cl)cc3)c2C1 (stereo unspecified) | 20.2
O=C1N(Cc2cccc(Cl)c2)CCC12CCCNC2 (stereo unspecified) | -15.9
CN(C)C[C@]12COC[C@H]1CN(C(=O)Cc1ccc3c(c1)OCO3)C2 | 23.5
Clc1ccc(N2CCC(OCC3CCCCO3)CC2)nc1 (stereo unspecified) | 34.5
O=C1CCC(=O)c2oc3ccccc3c2N1 | -23
Cn1cncc1C(=O)N1CCOC2(COCCN(CC3CC3)C2)C1 (stereo unspecified) | -8.23
CNC(=O)[C@@H]1C[C@@H](n2cc(-c3ccc(Cl)cc3)nn2)CN1 | 43.9
CC(C)N1CCO[C@@H]2CN(C(=O)Cc3cccs3)CC[C@@H]2C1 | 59.3

SMILES | INHIBITION [%]
CC(C1CCN(Cc2c(Cl)cncc2Cl)CC1)N1CCN(C)CC1 (stereo unspecified) | 51.3
CC(=O)N1CCC2(CC1)CC(NS(C)(=O)=O)c1ccccc1O2 (stereo unspecified) | 25.9
O=C1CCC2(CCOC2)CN1Cc1ccc2nsnc2c1 (stereo unspecified) | 16.8
Cc1cnn(CC2CCCN2Cc2cn3ccsc3n2)c1 (stereo unspecified) | 37.9
CC(=O)N1N=C(c2ccco2)OC1C(=O)NCCc1ccc(O)cc1 (stereo unspecified) | 48
Cc1nc(CNc2nc3c(s2)c(C)nn3C)cs1 | 40.8
CCCC(=O)Nc1ccc2c(c1)C1(CCOCC1)CN2CCOC | 52.1
CCOCC1CN(C(=O)c2cscn2)Cc2nnn(CC3CC3)c21 (stereo unspecified) | 13.6
CCNc1cc2c(nn1)CCN(C(=O)Cc1c(C)nn(C)c1C)C2 | 15.5
O=C(c1ccccc1O)N1CCN(C(=O)C2CCC2)CC1 | -14.3
Cc1ccc2c(n1)N(CCn1cccn1)CCN(S(C)(=O)=O)C2 | -73.5
O=C(OCC1CCN(c2ccccc2)C1)c1cscn1 (stereo unspecified) | 51.7
Cc1ccc2nc(CN(C)Cc3[nH]nc4c3CCC4)[nH]c2c1C | -59.5
CC(O)c1cn(Cc2ccc(F)cc2)nn1 (stereo unspecified) | 23.6
N#Cc1ccc(CNC2CCN(CCc3ccncc3)CC2)cc1 | 51.1
CC1=CCN(S(=O)(=O)c2cccc(C(=O)N3CCCN(C)CC3)c2)CC1 | 14
O=C(c1ccoc1)N1CCn2cnc(COCC3CC3)c2C1 | 56.7
O=C(O)c1ccc(N2CCC(Cc3ccccc3)CC2)nn1 | -23.2
Cc1ccc(CN2CCC3(CC2)OC(C(=O)N(C)C)c2ccccc23)o1 (stereo unspecified) | 34
COc1c(CNCC(O)c2ccccc2)c(C(C)C)nn1C (stereo unspecified) | 3.73
Cc1ccc(N2CCC(C(O)c3cccs3)CC2)nn1 (stereo unspecified) | 56.3
CCN1CC2(CC1=O)CN(C(=O)NC(C)C)CCN(C(=O)NC(C)C)C2 | 27.5

SMILES | INHIBITION [%]
Cc1nn(C)c(C)c1C1CCCN1Cc1nc(N)c2ccccc2n1 (stereo unspecified) | 23.4
NC(=O)c1cn(CC2CC2)c(C2CC2)n1 | -2.03
Cc1cnc(CC2COCCN(C(=O)c3cncnc3)C2)cn1 (stereo unspecified) | -13.2
O=C(c1ccc(-c2ccc(O)nc2)s1)N1CCCCC1 | -69.6
O=C(c1cccnc1)N1CCOC(Cc2ccccc2Cl)C1 (stereo unspecified) | 0.55
O=C(CCc1ccc(Cl)cc1)NC1CCN(c2cccc(F)c2)CC1 | 47.3
Cn1ccc(C(=O)N2C[C@@H]3CCN(c4cccnc4)C[C@@H]3C2)n1 | 32.1
Cc1ccc(C2CCCCCN2Cc2cn(C)nc2C)s1 (stereo unspecified) | 27.6
NC(=O)CSc1nccc(-c2ccc3c(c2)OCO3)n1 | -22.6
CNC(=O)NC(=O)CSC(C)c1ccccc1F (stereo unspecified) | 55
NC(=O)c1cc(C2CCCN(CCOc3cccc(F)c3)C2)n[nH]1 (stereo unspecified) | 43.48
Cc1ccc(C(=O)N(C)Cc2ccc3c(c2)OCO3)c(=O)[nH]1 | 17.8
CC(C)CN1CC(O)CN(S(=O)(=O)c2ccccc2)CC1=O (stereo unspecified) | 10.1
COCCN(C)c1ccc(NCc2cccnc2)nc1 | 15.1
COc1ncccc1-c1cc(C(=O)NC2CC2)ccn1 | -68.7
CCCNC(=O)C(C)NC(=O)Nc1ccccc1SC(F)F (stereo unspecified) | 41.5
CNc1ncc(CN(C)c2nccc(CCC(F)(F)F)n2)cn1 | 43.1
Cc1cccc(OCc2ccc(C(=O)N3N=CCC3(O)C(F)(F)F)o2)c1 (stereo unspecified) | 69.2
Cc1cc(S(=O)(=O)NC(=O)CCc2cncc(F)c2)c(C)s1 | 24.3
Cc1ccc(N2CCN(CC3CC3)C3(CCN(C(C)C)CC3)C2=O)cn1 | 27.5
CN1C(=O)c2cccc(NC(=O)c3ccc4c(c3)OCCO4)c2C1=O | 8.46
Cc1cc(C)c2c(NC(C)c3nncn3C3CCCC3)ncnc2n1 (stereo unspecified) | 35.1

SMILES | INHIBITION [%]
CC(=O)N1CCC(n2ccc(-c3cnc(NCC(C)C)nc3)n2)CC1 | 56
COCc1ccc(C(=O)NS(=O)(=O)c2ccc3c(c2)CCC(=O)N3)cc1 | 61.8
Cc1cc(CCC(=O)NCc2nccn2C)ccc1Br | 46.1
Cc1cnn(CC2CCCCN2C(=O)CC(F)(F)F)c1 (stereo unspecified) | 9.14
O=C(CS(=O)(=O)C1CCCC1)NC(c1ccc(F)cc1)C1CC1 (stereo unspecified) | -32.6
CCN1CCN(c2ncnc3c2CCN(C(=O)C2CC2)C3)CC1 | 61.1
CC(C)c1nnc2n1CCN(C(=O)Cc1csc(C(C)(C)C)n1)C2 | 1.35
CC(C)Cc1noc(CN(C)c2cc(N(C)C)ncn2)n1 | -8.75
O=c1[nH][nH]c2cn(-c3ccccc3)c(=O)n12 | 63.7
CCN1CCC(CNCc2cc(OC)ccc2OC)C1 (stereo unspecified) | 10.1
O=C1CCC2(CCC(NC3CCOC3)CC2)N1Cc1ccccc1 (stereo unspecified) | -17.1
Cc1cc(C(=O)N2C[C@@H]3COC[C@]3(CN(C)C)C2)c(C)o1 | 25.1
NCCCC(=O)NCC1(O)CCCN(c2ccnc3cccnc23)C1 (stereo unspecified) | 4.35
Cn1cnc2c1C(COCc1ccccc1)N(Cc1ccccn1)CC2 (stereo unspecified) | 18.5
Cc1ccc2[nH]c(C(=O)N3CCCC3Cn3cccn3)cc2c1 (stereo unspecified) | 16.8
Cc1ncnc(NCCCN2CCCCC2CO)c1C (stereo unspecified) | -17.8
O=C(c1ccccc1)N1CCC2(CC1)CC(Oc1ccccc1)CO2 (stereo unspecified) | 52
Cc1noc(C)c1CN(C)C(=O)c1nc(N2CCCC2)ncc1Cl | 61.9
